# Hits are enriched below; roughly 3.2% of the tested compounds scored in any of these assays.
# Mtb FBA inh: inhibits M. tuberculosis FBA enzyme; AID 588726; 2.3% of 360,000 active; purified M. tuberculosis FBA, fluorescence read-out; inhibition, % at 1 µM; P9WQA3; in the data active means inhibition above about 27%;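 further: 0% = vehicle and 100% = reference inhibitor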
# Target sequence (P9WQA3 whole entry, looked up): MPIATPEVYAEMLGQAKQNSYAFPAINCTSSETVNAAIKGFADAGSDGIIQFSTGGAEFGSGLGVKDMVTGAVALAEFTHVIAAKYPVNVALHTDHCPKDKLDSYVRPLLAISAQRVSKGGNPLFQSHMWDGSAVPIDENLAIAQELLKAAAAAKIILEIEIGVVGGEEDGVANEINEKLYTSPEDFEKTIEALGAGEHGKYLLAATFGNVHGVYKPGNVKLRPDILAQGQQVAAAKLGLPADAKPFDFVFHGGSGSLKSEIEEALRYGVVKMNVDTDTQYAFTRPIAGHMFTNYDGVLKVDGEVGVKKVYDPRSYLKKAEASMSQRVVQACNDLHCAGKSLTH
# TcdB inh: inhibitors of Clostridioides difficile toxin B glycohydrolase | 0.24% of 350,000 active | P18177 | TcdB glycohydrolase enzymatic assay, plate reader | inhibition, % at 9.99 µM
# GDH-TPI counter-1: counter-screen for M. tuberculosis FBA inhibitors: GDH-TPI coupled enzymes; GDH-TPI coupled enzyme counterscreen, NADH absorbance; inhibition, % at 4.8 µM; 1.2% of 360,000 active; AID 588335; in the data active means inhibition above about 30%;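 further: 0% = DMSO wells and 100% = wells lacking the enzyme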
# PrPC TRFRET: cell surface PrPC inhibition, primary TR-FRET screen; P04156; TR-FRET read-out; inhibition, % at 13.8 µM; 0.43% of 370,000 active; AID 720596; in the data active means inhibition above about 24%; further: 0% = median of the test wells and 100% = reference compound wells
# Y pestis TopoI: Y. pestis Topo-I inhibition via cleavage products; Y. pestis Topo-I cleavage product accumulation, plate reader; activity, % at 10 µM; 0.064% of 360,000 active; AID 504884; in the data active means activity above about 50%, passing the limit was not always enough
# Mtb FBA confirm: Mtb FBA inhibition, confirmed; 78% of 5,600 active; purified M. tuberculosis FBA, fluorescence read-out; shares compounds with Mtb FBA inh; AID 651616; inhibition, % at 1 µM; in the data active means inhibition above about 27%;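 further: 0% = vehicle wells and 100% = reference inhibitor wells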
# GDH-TPI counter-2: GDH-TPI inhibition counter-screen for FBA inhibitors. GDH-TPI coupled enzyme counterscreen, fluorescence. inhibition, % at 1 µM. 81% of 5,600 active. AID 652141. shares compounds with Mtb FBA inh
# Starred values were filed as active, the others as inactive; . = no result shown; + = active, no number. Unless noted, no stated cut-off is given here; in the data, active means inhibition above about 10%; inactive means the rest.
SMILES,Mtb FBA inh,TcdB inh,GDH-TPI counter-1,PrPC TRFRET,Y pestis TopoI,Mtb FBA confirm,GDH-TPI counter-2
COc1cc(C(=O)NCc2ccc(C(=O)NCC(OC)OC)cc2)cc(OC)c1OC,-1,0,-1,6,5,.,.
Cc1ccc(CNC(=O)C2C3C=CC4(CN(Cc5cccnc5)C(=O)C24)O3)cc1 (stereo unspecified),68*,.,2,-3,-1,9,-2
COC(=O)C1=CN(Cc2ccc(OC)c(OC)c2)C=C(C(=O)OC)C1c1ccccc1F,91*,3,2,-3,37,61*,47*
CCCCn1nnnc1NCc1cccnc1,30*,.,8,-3,-5,+,+
O=C(Nc1cccc(F)c1)N1CCCCN2[C@@H](CO)[C@@H](c3ccc(C#Cc4cccnc4)cc3)[C@@H]2C1,.,-10,.,.,.,.,.
Cc1cc(OCC(=O)NCCc2ccc(S(N)(=O)=O)cc2)c2c(C)cc(=O)oc2c1,67*,1,-6,5,-7,120*,97*
Nc1ccccc1NC(=O)c1ccccc1N,61*,.,7,-4,-1,101*,87*
Cc1ccc(-c2cnc3c(c2)C(=O)N([C@H](C)CO)C[C@H](C)[C@H](CN(C)CC2CCCC2)O3)cc1,.,0,.,.,.,.,.
CCCC#Cc1ccc([C@@H]2[C@H]3CN(C(=O)Cc4cccnc4)CC(=O)N3[C@H]2CO)cc1,.,1,.,.,.,.,.
C[C@@H](NC(=O)[C@@H]1[C@@H](CO)[C@@H]2Cn3c(ccc(C4=CCCC4)c3=O)[C@H]1N2C(=O)C1CC1)c1ccccc1,.,0,.,.,.,.,.
O=C(O)C[C@@H]1CC[C@@H](NC(=O)c2ccncc2)[C@H](CO)O1,.,0,.,.,.,.,.
O=C(Nc1ccc2c(c1)OCO2)C1Cc2c(-c3ccc4c(c3)OCO4)ccnc2O1 (stereo unspecified),36*,0,-6,11,28,77*,61*
C[C@@H]1CCCCO[C@H](CN(C)CC2CCCCC2)[C@@H](C)CN([C@@H](C)CO)C(=O)c2cc(NS(=O)(=O)c3cccs3)ccc2O1,.,-2,.,.,.,.,.
CO[C@H]1CN(C)C(=O)c2cc(NS(=O)(=O)c3ccccc3C)ccc2OC[C@H](C)NC[C@@H]1C,.,0,.,.,.,.,.
C[C@@H]1CN([C@@H](C)CO)C(=O)c2cc(NC(=O)Nc3ccc(C(F)(F)F)cc3)ccc2O[C@H]1CN(C)S(=O)(=O)c1ccc(Cl)cc1,.,0,.,.,.,.,.
COC(=O)Cc1c(C)c2ccc(OCC(=O)c3ccc(OC)c(OC)c3)cc2oc1=O,.,0,.,-1,.,.,.
Cc1cc(N=Cc2c(O)n(-c3cccc(Cl)c3)c(=O)c3ccccc23)no1,57*,.,19,-2,5,106*,83*
C[C@H](CO)N1C[C@H](C)[C@H](CN(C)C(=O)C2CCC2)Oc2ncc(C#Cc3cccc(F)c3)cc2C1=O,.,-2,.,.,.,.,.
CCCCCCSc1ccc(-c2nc3ccc(C)cn3c2NCCCC)cc1OC,.,0,.,8,.,.,.
O=C(C[C@H]1C=C[C@H](NC(=O)C2CC2)[C@@H](CO)O1)NCCCN1CCOCC1,.,-7,.,.,.,.,.
CCCc1nc2oc(C(=O)OCC)c(N)c2c2c1COC(C)(C)C2,59*,.,17,-5,4,92*,89*
COc1ccc(NC(=O)c2cc(-c3ccco3)nc3ccccc23)cc1,3,1,6,-4,-3,.,.
c1ccc(CSC2=NNC(c3ccccn3)S2)cc1 (stereo unspecified),-2,-4,13,10,3,.,.
CC(C(=O)NC(C)(C)C)N1C(=O)c2cccc3cccc(c23)C1=O (stereo unspecified),27*,1,9,-36,2,3,5
Cn1c(=N)c(S(=O)(=O)c2ccccc2)cc2c(=O)n3ccccc3nc21,60*,.,-1,-20,-1,71*,54*
SMILES,Mtb FBA inh,TcdB inh,GDH-TPI counter-1,PrPC TRFRET,Y pestis TopoI,Mtb FBA confirm,GDH-TPI counter-2
COCC(=O)Nc1ccc2c(c1)[C@H]1C[C@H](CC(=O)NCc3ccc(OC)cc3)O[C@H](CO)[C@H]1O2,.,-1,.,.,.,.,.
Cc1nc2cccc(C(=O)Oc3ccc([N+](=O)[O-])cc3)c2o1,43*,-1,4,-8,4,159*,146*
COC(=O)C[C@@H]1CC[C@@H]2[C@@H](COc3ccc(NC(=O)Nc4ccc(C#N)cc4)cc3C(=O)N2C)O1,.,0,.,.,.,.,.
CC1(C)Cc2nc(N3CCCC3)c(C#N)cc2CO1,110*,4,7,1,2,66*,50*
O=C(c1cc(-c2cccs2)nc2ccccc12)N1CCN(c2ccccc2O)CC1,10,1,0,-3,18,.,.
COc1cc2c(cc1OC)-c1nnc(-c3ccco3)n1C1(CCCC1)C2,47*,.,-5,0,17,108*,84*
CCCNC(=O)Nc1ccc2c(c1)C(=O)N(C)C[C@@H](OC)[C@@H](C)CN(C(=O)C1CCOCC1)[C@@H](C)CO2,.,-1,.,.,.,.,.
CC(C)Cc1[nH]c(=O)c(C#N)c2c1CCC2,52*,50*,29,-3,0,+,169*
Cc1ccnc(NC(=O)CCC(=O)N(CC(=O)NC2CCCCC2)Cc2ccccc2)c1,5,2,4,3,-5,.,.
O=c1oc2ccccc2c(Nc2ccccc2)c1[N+](=O)[O-],-1,.,7,2,-5,.,.
CO[C@@H]1CN(C)C(=O)c2cc(NS(C)(=O)=O)ccc2OC[C@@H](C)N(C(=O)C2CCOCC2)C[C@@H]1C,.,0,.,.,.,.,.
CCC(C)(C)n1nnnc1C(C(C)C)N(Cc1ccco1)Cc1cc2cc3c(cc2[nH]c1=O)OCO3 (stereo unspecified),29*,.,9,-3,12,52*,44*
CC(C)OCCOc1ccc2oc(-c3ccco3)cc(=O)c2c1,77*,0,22,-1,20,-3,-4
CC1=C(C)C(=O)N(C(C)CCc2ccccc2)C1=O (stereo unspecified),40*,1,8,-6,1,89*,75*
Clc1ccc(N2N=C(c3cccs3)CC2c2ccco2)cc1 (stereo unspecified),81*,.,3,-3,-6,82*,55*
Cc1c(O)ccc2c(CN3CCN(C/C=C/c4ccccc4)CC3)cc(=O)oc12,64*,1,0,-4,-2,74*,56*
C/C(=N\NC(=O)c1ccc(O)cc1)c1ccc(N2CCOCC2)cc1,0,-1,21,1,14,.,.
CN(C)c1nc(-c2ccc([N+](=O)[O-])cc2)cs1,34*,.,12,-21,1,194*,142*
COc1cccc(CN2[C@@H](CO)[C@H](c3ccccc3)C23CN(C(=O)C2CC2)C3)c1,.,-2,.,.,.,.,.
CCCN1C[C@H](C)[C@H](OC)CN(C)C(=O)c2ccc(NC(=O)CC(F)(F)F)cc2OC[C@H]1C,.,0,.,.,.,.,.
NC(=O)c1ccccc1N/C=C1\CCCCC1=O,28*,-7,3,9,-1,91*,73*
CN(C)CC(=O)N[C@@H]1CC[C@H](CCn2cc(C3CCCCC3)nn2)O[C@@H]1CO,.,-1,.,.,.,.,.

# Bioassay records deposited in PubChem by several laboratories.
